{
  "source": "PubChem BioAssay (NCI)",
  "note": "Several values for one entry are separate records, joined by “and”; a condition that tells them apart may be missing. Identical values can stand only once. This is part of a sample that, as a whole, favours compounds with a hit. Of some 83,000 tested, about 20% had one in any assay.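 The test compound was applied at a single concentration to cells in 96-well plates for 48 hours, and percent growth was recorded.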 Activity calls are given as the source filed them. Rule for the calls: active = growth percent below 10; inactive = the rest.",
  "data": [
    {"tested_on": "TK-10 renal", "assay": "NCI-60 one-dose screen, 48 h (100 = growth as untreated, 0 = no growth, -100 = all killed)", "details": "10 µM unless noted", "values": [
      {"smiles": "C/C(Cl)=N/OC(=O)Nc1ccc(S(N)(=O)=O)c(C)c1", "growth": "-100% [100 µM] (active)"},
      {"smiles": "CCOC(=O)CCC(NC(=O)c1ccc(OCc2nc3cc(C(F)(F)F)ccc3nc2-c2ccccc2)cc1)C(=O)OCC", "note": "(centres undefined)", "growth": "84.3% [100 µM] (inactive) and 14.7% [100 µM] (inactive)"},
      {"smiles": "O=C1N(c2ccccc2)N=C2c3ccncc3C3=NN(c4ccccc4)C(=O)C123", "note": "(centres undefined)", "growth": "70.4% [100 µM] (inactive) and -59.4% [100 µM] (active)"},
      {"smiles": "N#CC1C(=O)N(c2ccccc2)NC12OC(=O)c1ccncc12", "note": "(centres undefined)", "growth": "88.7% [20 µM] (inactive) and 4.38% [20 µM] (active)"},
      {"smiles": "COc1cc(CC2c3cc(OC)c(OC)cc3CCN2C)c(Oc2cc3c(cc2OC)-c2c(O)c(OC)cc4c2C(C3)N(C)CC4)cc1OC", "note": "(centres undefined)", "growth": "-10.6% [100 µM] (active) and -93% [100 µM] (active)"},
      {"smiles": "CC(=O)c1cc2c(s1)C(=O)c1scc(C(C)=O)c1C2=O", "growth": "-9.55% [100 µM] (active) and -86% [100 µM] (active)"},
      {"smiles": "CCCn1c2c(c3ccccc3c1=O)C(=O)c1ccccc1-2", "growth": "88% [100 µM] (inactive) and 22.3% [100 µM] (inactive)"},
      {"smiles": "CC(=O)OCC1=C(C)C[C@H]([C@@H](COC(C)=O)C2CCC3C4C[C@H]5O[C@]56CC=CC(=O)[C@]6(C)C4CC[C@@]32C)OC1=O", "note": "(some centres undefined)", "growth": "-97.1% [50 µM] (active) and -100% [50 µM] (active)"},
      {"smiles": "N#CC12COC3(CCCCC3C1(C#N)C#N)OC2=N", "note": "(centres undefined)", "growth": "41.4% [100 µM] (inactive)"},
      {"smiles": "N#Cc1sc2nc(/C=C3/C=CC=CC3=O)c(O)n2c1N", "growth": "78.8% [100 µM] (inactive) and 47.7% [100 µM] (inactive)"},
      {"smiles": "CCCCCCCCCc1cc(=O)c2c(O)cc(O)cc2o1", "growth": "-87.9% [100 µM] (active) and -100% [100 µM] (active)"},
      {"smiles": "COc1ccc(CC2c3cc(OC)c(OC)c(OC)c3CC[N+]2(C)C)cc1Oc1ccc(CC2c3cc4c(c(OC)c3CCN2C)OCO4)cc1", "note": "(centres undefined)", "growth": "85.8% [100 µM] (inactive) and 47.5% [100 µM] (inactive)"},
      {"smiles": "CC(=O)OC(=C(C#N)C#N)c1nccnc1C(C)=O", "growth": "102% [20 µM] (inactive) and -96% [20 µM] (active)"},
      {"smiles": "N#Cc1c(=N)cc2c3ccccc3oc3c(C#N)c(N)[nH]c1c32", "growth": "47.1% [100 µM] (inactive) and 2.25% [100 µM] (active)"}
    ]}
  ]
}
